The values below come from PubChem BioAssay AID1942 (Johns Hopkins Ion Channel Center, 2009).

The campaign covered roughly 2,400 compounds. About 580 (24%) were called active.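 How the source made its calls: active means activity change at or above the mean plus 3 SD of buffer wells without dofetilide, per plate; inactive means the rest.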 A selection follows.

For this experiment, the target named is Potassium voltage-gated channel subfamily KQT member 2 (Rattus norvegicus) (UniProt O88943). The experiment in a line: KCNQ2 potentiation in CHO cells – cell-based, FluxOR thallium flux, counter-screen for hERG block protector project, confirmation (AID 1942).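 Further: normalized value minus buffer-control mean plus three SD of buffer wells.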 The conditions noted are these: FluxOR thallium flux fluorescence, at 10 µM, active compounds read high. On the technique in general: A counterscreen serves to expose hits that act by an unwanted route or on another target.
Potassium voltage-gated channel subfamily KQT member 2 (Rattus norvegicus), sequence (O88943 whole entry, looked up): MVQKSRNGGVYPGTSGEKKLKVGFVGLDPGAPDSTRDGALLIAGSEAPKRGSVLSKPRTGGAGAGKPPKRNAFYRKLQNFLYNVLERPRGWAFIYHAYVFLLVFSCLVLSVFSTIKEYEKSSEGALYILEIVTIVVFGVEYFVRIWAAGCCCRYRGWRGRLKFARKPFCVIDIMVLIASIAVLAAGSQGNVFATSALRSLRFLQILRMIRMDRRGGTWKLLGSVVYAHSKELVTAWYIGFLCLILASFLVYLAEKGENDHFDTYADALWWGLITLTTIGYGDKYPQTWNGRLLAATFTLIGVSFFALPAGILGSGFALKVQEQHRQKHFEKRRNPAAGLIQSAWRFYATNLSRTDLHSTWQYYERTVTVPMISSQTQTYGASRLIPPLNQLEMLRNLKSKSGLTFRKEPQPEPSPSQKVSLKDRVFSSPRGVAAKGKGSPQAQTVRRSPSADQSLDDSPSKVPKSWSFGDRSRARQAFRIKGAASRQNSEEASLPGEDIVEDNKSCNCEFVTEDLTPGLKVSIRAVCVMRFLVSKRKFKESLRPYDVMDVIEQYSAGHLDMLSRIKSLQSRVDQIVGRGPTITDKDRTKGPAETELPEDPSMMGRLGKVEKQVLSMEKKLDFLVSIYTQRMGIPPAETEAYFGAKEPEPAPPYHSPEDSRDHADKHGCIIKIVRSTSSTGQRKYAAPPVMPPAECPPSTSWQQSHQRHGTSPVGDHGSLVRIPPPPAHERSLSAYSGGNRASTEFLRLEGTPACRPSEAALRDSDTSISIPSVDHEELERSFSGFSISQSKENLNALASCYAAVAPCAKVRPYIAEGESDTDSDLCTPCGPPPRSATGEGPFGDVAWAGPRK
As for `CC(NC(=O)c1ccncc1)C(C)(C)C` (centres undefined), the activity change, less the hit threshold is 2.9% (active).

On to `CCc1ccc(C(=O)CSc2nc3ccccc3c(=O)[nH]2)cc1`, for which the activity change, less the hit threshold is -15.1% (inactive).

In the case of `CCOc1ccc2nc(N3C(=O)/C(=C/c4ccccc4)NC3=S)sc2c1`, the activity change, less the hit threshold is -26.6% (inactive).

In the case of `CCOc1ccc(-n2c(C)c(C(C)=O)c3cc(O)ccc32)cc1`, the activity change, less the hit threshold was -2.3% (inactive).

For the compound `Cc1cccc(/C=C2/S/C(=N/N=C3\CC4CCC3(C)C4(C)C)NC2=O)c1` (centres undefined), the activity change, less the hit threshold is -10.5% (inactive).

As to `CC1=NN(c2ccccc2)C(=O)C1C(=O)c1ccc(Cl)cc1` (centres undefined), the activity change, less the hit threshold is -0.6% (inactive).

Turning to `O=C1c2ccccc2C(=O)N1c1cccnc1`, the activity change, less the hit threshold was -14.6% (inactive).

On to `COC(=O)c1ccc(NC(=S)NC(=O)c2c(-c3ccccc3)noc2C)cc1`, for which the activity change, less the hit threshold was -19.6% (inactive).

`Cc1cccc(NC(=S)N/N=C2/CCCCc3ccccc32)c1`: the activity change, less the hit threshold was -20.4% (inactive).

For `COc1cccc(OC)c1C(=O)NC(=S)N1CCN(c2ccc(C(F)(F)F)cc2[N+](=O)[O-])CC1`, the activity change, less the hit threshold was -33.8% (inactive).

With `CSc1nc2c(c(=O)[nH]1)C(c1ccc(F)cc1)CC(=O)N2` (centres undefined), the activity change, less the hit threshold was -16.4% (inactive).

Turning to `CCN(CCCn1c(=S)[nH]c2ncccc2c1=O)c1ccccc1`, the activity change, less the hit threshold is 10.4% (active).

As for `CN(C)S(=O)(=O)c1cccc(C(=O)Nc2cccnc2)c1`, the activity change, less the hit threshold was -13.5% (inactive).

For the compound `O=C(NCCc1nnc2ccc(NCc3ccc(Cl)cc3)nn12)c1ccccc1`, the activity change, less the hit threshold was -7.7% (inactive).

`Cc1nc2cc3sc(C)nc3cc2s1`: the activity change, less the hit threshold is -9.2% (inactive).

As for `COc1ccc(C(=O)N(CN2CCCC2=O)c2ccc(C)cc2)cc1`, the activity change, less the hit threshold is -3.9% (inactive).

`COc1ccc2nc(N3CCCCC3)c(/C=C3\SC(=S)NC3=O)cc2c1`: the activity change, less the hit threshold was -17.9% (inactive).

In the case of `O=C(/C=C/c1ccccc1Cl)c1ccccc(=O)c1O`, the activity change, less the hit threshold was 30.9% (active).

For `CC(/C=C1\SC(=S)N(NS(=O)(=O)c2ccccc2)C1=O)=C\c1ccccc1`, the activity change, less the hit threshold is 18.1% (active).

Regarding `Cc1ccc(C(C)C)cc1S(=O)(=O)NC1CC(C)(C)NC(C)(C)C1`, the activity change, less the hit threshold is -26% (inactive).

In the case of `CC(OC(=O)c1cc2c(s1)CCCCC2)C(=O)NC(N)=O` (centres undefined), the activity change, less the hit threshold is -23.7% (inactive).

For `CCCn1c(=S)[nH]c2ccc(C(F)(F)F)cc21`, the activity change, less the hit threshold was -3.6% (inactive).

In the case of `COc1ccc(CNC(=O)C(=O)c2cn(CC(=O)N3CCCC3)c3ccccc23)cc1`, the activity change, less the hit threshold was -11.5% (inactive).

On to `CCn1c(=S)[nH]c2sc3c(c2c1=O)CCCC3`, for which the activity change, less the hit threshold was 49.6% (active).

For `Cc1ccc(C)c(NC(=O)CCN2C(=O)[C@@H]3Cc4ccccc4CN3C2=O)c1`, the activity change, less the hit threshold was -23.4% (inactive).

`Cc1nnc(NC(=O)C2CCCN(S(=O)(=O)c3ccccc3C(F)(F)F)C2)s1` (centres undefined): the activity change, less the hit threshold was 4.9% (active).

`Cc1ccc(N2CCN(C(=O)N3CCCC3)CC2)cc1C`: the activity change, less the hit threshold was 3.3% (active).

Regarding `Nc1nc(Br)c2c(F)cccc2c1-c1ccc(Cl)cc1`, the activity change, less the hit threshold was -21.1% (inactive).

As to `COc1cccc(NC(=S)NC(C)c2ccc(OC)c(OC)c2)c1` (centres undefined), the activity change, less the hit threshold was -23.4% (inactive).

As for `C=CCN(CC=C)C(=S)NC(=O)Cc1cccc2ccccc12`, the activity change, less the hit threshold is 3.6% (active).

Consider `CN(C(=S)NC(=O)c1ccccc1)C1CCCCC1`, for which the activity change, less the hit threshold was 2% (active).

With `CCN(CC)CCCNC(=O)c1cn(-c2cccc(OC)c2)c(=O)c2ccccc12`, the activity change, less the hit threshold was -18.5% (inactive).

For `CCCN1C(=O)/C(=C/c2ccc3c(c2)OCO3)NC1=S`, the activity change, less the hit threshold is -10.1% (inactive).

Turning to `COC(=O)c1ccc(-n2c(C)nc(=O)c(-c3ccccc3)c2C)cc1`, the activity change, less the hit threshold was -13.8% (inactive).

With `Cc1cc(C(F)(F)F)n(-c2ccc(N)cc2)n1`, the activity change, less the hit threshold was -13.2% (inactive).

As to `CC(C)(C)NS(=O)(=O)c1ccc(NC(=O)c2cc(-c3ccccc3)nc3ccccc23)cc1`, the activity change, less the hit threshold was -22% (inactive).

In the case of `Cc1nc2scc(C)n2c(=O)c1S(=O)(=O)Nc1ccc(N2CCOCC2)cc1`, the activity change, less the hit threshold is -19.6% (inactive).

On to `Cc1nc2ccc(C(=O)O)cc2[nH]1`, for which the activity change, less the hit threshold is -10.4% (inactive).

For the compound `Cc1ccc(Cn2c(=S)[nH]c3ccccc3c2=O)cc1`, the activity change, less the hit threshold is -6.4% (inactive).

With `COc1ccccc1-n1c(CCC(=O)O)ccc1-c1ccccc1`, the activity change, less the hit threshold was -13.3% (inactive).

On to `COc1cc(Br)cc(/C=N/NC(=O)Cc2ccccc2)c1O`, for which the activity change, less the hit threshold is -9.1% (inactive).

Turning to `CC1(C)Cc2c(sc3[nH]c(=S)n(Cc4ccccc4)c(=O)c23)CO1`, the activity change, less the hit threshold was 11.3% (active).

Turning to `O=c1c2[nH]c3ccccc3c2nc2n1CCCS2`, the activity change, less the hit threshold was 9.5% (active).

For the compound `C=CCNC(=S)N/N=C(\C)c1ccc(OC)cc1`, the activity change, less the hit threshold is -13.1% (inactive).

For the compound `Cc1cc2nccc(-c3ccc(Cl)cc3Cl)n2n1`, the activity change, less the hit threshold was -9.7% (inactive).

Consider `CCc1nnc(NC(=O)C2CCCCN2S(=O)(=O)c2ccccc2)s1` (centres undefined), for which the activity change, less the hit threshold was -11.7% (inactive).

As for `Cc1cccc(NC(=O)C(=O)NNC(=O)c2ccc(C(C)(C)C)cc2)c1`, the activity change, less the hit threshold is 110% (active).

`O=C(c1cccs1)N1CCN(C23CC4CC(CC(C4)C2)C3)CC1`: the activity change, less the hit threshold was -10.7% (inactive).

With `Oc1c(Cl)cc(Cl)cc1/C=N/c1ncn[nH]1`, the activity change, less the hit threshold was 23.9% (active).

Take `COC(=O)c1ccc(NN=Nc2ccc(C)cc2)cc1`: the activity change, less the hit threshold was -4.6% (inactive).

For the compound `CCC(=O)N1c2ccc(C)cc2C2=NNC(=S)NC21O` (centres undefined), the activity change, less the hit threshold was -16.9% (inactive).

For the compound `Cc1noc(C)c1-c1nnc(-c2ccc(C(F)(F)F)cc2)o1`, the activity change, less the hit threshold was -9.9% (inactive).

Regarding `COc1ccc(CCNC(=O)C2CCCN(S(C)(=O)=O)C2)cc1` (centres undefined), the activity change, less the hit threshold was -23.4% (inactive).

With `CCC1CCCCN1C(=S)NC(=O)c1ccc([N+](=O)[O-])cc1` (centres undefined), the activity change, less the hit threshold is 32.5% (active).

Regarding `Cc1csc(NC(=S)NC(=O)c2ccccc2)n1`, the activity change, less the hit threshold is 7.2% (active).

Take `COCC(=O)N(Cc1ccco1)c1nnc(C2CCOC2)s1` (centres undefined): the activity change, less the hit threshold is -22.7% (inactive).

As to `COc1cc(/C=C/C(=O)O)ccc1OS(=O)(=O)c1cc(C)ccc1C`, the activity change, less the hit threshold was -16.4% (inactive).

In the case of `c1ccc2oc(-c3nn4c(Cn5cnc6ccccc65)nnc4s3)cc2c1`, the activity change, less the hit threshold is -19.1% (inactive).

Consider `Cc1[nH]c(=S)sc1Cc1ccc(Cl)c(Cl)c1`, for which the activity change, less the hit threshold is -16% (inactive).

As to `Cc1ccc(C)c2sc(NC(=O)c3nc4ccccc4s3)nc12`, the activity change, less the hit threshold was -7.3% (inactive).

For `Cn1ncc2c(NNC(=O)c3ccc(O)cc3)ncnc21`, the activity change, less the hit threshold was -24.5% (inactive).

With `S=c1[nH]cnc2scc(-c3ccc(Br)cc3)c12`, the activity change, less the hit threshold is 4.9% (active).

Turning to `CCN1C(=O)C2(/C(=C(\O)c3ccc4c(c3)OCCO4)C(=O)C(=O)N2CCCOC)c2ccccc21` (centres undefined), the activity change, less the hit threshold was -12.7% (inactive).

Consider `S=c1nc(-c2ccccc2)c(-c2ccccc2)n[nH]1`, for which the activity change, less the hit threshold was -18.5% (inactive).
